Values joined by “and” are separate entries in the source; they are usually repeats but may differ in a detail not shown here. Equal values may be shown once. Records with an inconclusive call do not appear. Active and inactive are the calls of the source. Unless noted, the call rests on the fitted dose curve; in most records, active means well fitted curve in the direction sought with a large enough effect; inconclusive means small, poorly fitted or top-dose-only effect, or another doubt; inactive means no such curve, though single readings can be large; an effect the other way counts as inactive or inconclusive.
Legend:
[1] = Cell Viability - SK-N-SH (AID 435; calls by dose curve;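 further: potency means the concentration at half of the fitted maximal effect; compound exposure lasted 40 h at 37 °C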); conditions: SK-N-SH neuroblastoma cell viability qHTS
Procedure, shortened: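 Luminescent ATP signal served as the viability read-out after 40 hours of compound treatment of human neuroblastoma SK-N-SH cells. Concentration-response data, scaled between DMSO and 100 uM tamoxifen, gave AC50 values by standard Hill modeling.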

[2] = Cell Viability - HUV-EC-C (AID 542); conditions: HUV-EC-C endothelial cell viability, qHTS; series mostly up to 92.2 µM; further: on the % scale 0 is the no-effect control and ±100 the full control effect; nearly all actives have a fitted effect of over 35% in size
Procedure, shortened: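 Decrease in cellular ATP, quantified by luciferase luminescence, reflects toxicity in normal human vascular endothelial HUV-EC-C cells given compound for 40 hr in complete culture medium. Values are AC50s from concentration-response curves.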

[3] = Cell Viability - H-4-II-E (AID 543); conditions: H-4-II-E rat hepatoma viability; series mostly up to 92.2 µM; further: on the % scale 0 is the no-effect control and ±100 the full control effect; nearly all actives have a fitted effect of over 35% in size
Procedure, shortened: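 Here, cytotoxicity is measured in the rat hepatoma line H-4-II-E as loss of intracellular ATP after 40 hr compound treatment, detected by luciferase luminescence.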

[4] = Cell Viability - SH-SY5Y (AID 544); conditions: SH-SY5Y neuroblastoma cell viability; viability change, negative = cytotoxic: at 92.2 µM (top of the series);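 further: 0% = DMSO alone and -100% = 100 µM tamoxifen; nearly all actives have a fitted effect of over 55% in size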
Procedure, shortened: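 Cytotoxicity is scored as a concentration-dependent fall in intracellular ATP in human SH-SY5Y cells treated 40 hr in complete culture medium. Potency is expressed as AC50 from a Hill equation fit.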

[5] = Cell Viability - Renal Proximal Tubule (AID 545); conditions: renal proximal tubule cells viability; series mostly up to 91.7 µM;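 further: 0% = DMSO only and -100% = 100 µM tamoxifen; nearly all actives have a fitted effect of over 40% in size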
Procedure, shortened: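 Luminescent ATP signal (CellTiter-Glo) served as the viability read-out after 40 hr compound exposure of freshly isolated rat proximal tubule cells at 37 °C. Concentration-dependent ATP loss was fitted with the Hill equation to give AC50.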

[6] = Cellular Toxicity (caspase-3) H-4-II-E (AID 663); conditions: H-4-II-E rat hepatoma; Potency: caspase-3 activation; series mostly up to 92.2 µM;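 further: 0% = DMSO basal and 100% = 100 µM tamoxifen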
Procedure, shortened: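 Apoptosis induction is scored as increased luminescence from caspase 3/7 substrate cleavage in rat hepatoma H-4-II-E cells exposed to compound for 16 hr. Activity is scaled between DMSO and 100 uM tamoxifen.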

[7] = Cell Viability - LYMP2-001 (AID 921); conditions: LYMP2-001 lymphoblastoid cell viability; series mostly up to 92.2 µM;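 further: cells exposed to compound for 24 h at 37 °C; 0% = DMSO only and full inhibition = tetraoctylammonium bromide control wells; nearly all actives have a fitted effect of over 70% in size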
Procedure, shortened: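 Steps: seed 2500 lymphoblastoid cells/well; 5 hr, 37 C; add compound; 24 hr, 37 C; CellTiter-Glo reagent, 30 min room temperature; read luminescence. Concentration-response modeled by Hill equation for AC50.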

[8] = Cell Viability - LYMP2-023 (AID 975); conditions: LYMP2-023 lymphoblastoid cell viability; series mostly up to 92.2 µM;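 further: cellular ATP measured by luciferase luminescence as viability proxy; cells exposed to compound for 24 hours at 37 °C; plate controls were DMSO only for no effect and 92 µM tetraoctylammonium bromide control for full effect; nearly all actives have a fitted effect of over 55% in size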
Procedure, shortened: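 Concentration-dependent drop in intracellular ATP measures acute cytotoxicity in a human lymphoblastoid line treated for 24 hours in complete culture medium. AC50 values are taken from Hill-equation fits of qHTS data.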

[9] = Cell Viability - LYMP2-006 (AID 978); conditions: LYMP2-006 lymphoblastoid cell viability, qHTS; series mostly up to 92.2 µM;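 further: cells exposed to compound for 24 hours; on the % scale 0 is the no-effect control and ±100 the full control effect; nearly all actives have a fitted effect of over 60% in size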
Procedure, shortened: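 Cells are seeded at 2500 per well and rested 5 hr at 37 C. Compounds are added across a concentration series for 24 hr at 37 C, after which ATP is quantified by luciferase luminescence.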

[10] = Cell Viability - LYMP2-010 (AID 981); conditions: LYMP2-010 lymphoblastoid cell viability, qHTS; series mostly up to 92.2 µM;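 further: cells exposed to compound for 24 hours at 37 °C; on the % scale 0 is the no-effect control and ±100 the full control effect; nearly all actives have a fitted effect of over 55% in size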
Procedure, shortened: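 Acute toxicity is scored as a concentration-dependent loss of cellular ATP in human lymphoblastoid cells after 24 hr compound exposure in complete medium. Tetraoctylammonium bromide is the positive control.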

[11] = Cell Viability - LYMP2-012 (AID 982); conditions: LYMP2-012 lymphoblastoid cell viability qHTS; series mostly up to 92.2 µM;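 further: cellular ATP by luciferase luminescence where a drop means cytotoxicity; cells exposed to compound for one day before reading; 0% = DMSO only and full loss = 92 µM tetraoctylammonium bromide; nearly all actives have a fitted effect of over 55% in size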
[12] = Cell Viability - LYMP2-020 (AID 986); conditions: series mostly up to 92.2 µM
Procedure, shortened: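 Acute cytotoxicity in a human lymphoblastoid line is scored as a concentration-dependent fall in cellular ATP after 24 hr at 37 C in complete medium. The positive control is tetraoctylammonium bromide, and potency is given as Hill-fit AC50.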

[13] = Cell Viability - LYMP1-002 - Assay at 24 hr (AID 993); conditions: LYMP1-002 lymphoblastoid cells viability; series mostly up to 92.2 µM; further: on the % scale 0 is the no-effect control and ±100 the full control effect
Procedure, shortened: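 qHTS, LYMP1-002 lymphoblastoid, 24 h cpd, 37 C, CellTiter-Glo ATP luminescence; AC50 via Hill eq.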

[14] = qHTS assay for small molecule disruptors of the mitochondrial membrane potential - 1 hr assay (AID 651754; calls by dose curve; further: on the % scale 0 is the no-effect control and ±100 the full control effect; nearly all actives have a fitted effect of over 35% in size); conditions: series mostly up to 92.2 µM
Procedure, shortened: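 Steps: seed HepG2 cells and let attach overnight; pin-transfer compound or vehicle; incubate 1 hr at 37C; add Mito-MPS dye for 30 min; read two-channel fluorescence for monomer and aggregate forms.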

[15] = qHTS assay for cell viability of HEK293 cells (AID 743288); conditions: ATP luminescence (CellTiter-Glo), 18 h, hits give low values; further: on the % scale 0 is the no-effect control and ±100 the full control effect; nearly all actives have a fitted effect of over 50% in size
Procedure, shortened: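 HEK293 parental, 2,000 cells/well; ≥5 h pre-incubation 37 C; pintool compound addition; 18 h, 37 C; CellTiter-Glo 30 min RT; luminescence read.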

[16] = Cell Viability - LYMP2-019 (AID 973); conditions: LYMP2-019 lymphoblastoid cell line viability; series mostly up to 92.2 µM
Procedure, shortened: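 Cells plated at 2500/well and allowed 5 hr at 37 C before compound addition. After 24 hr incubation, CellTiter-Glo reagent was added, plates sat 30 min at room temperature, and luminescence was recorded.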

[17] = target: Retinoic acid receptor RXR-alpha (Homo sapiens) (UniProt P19793); assay: qHTS assay for small molecule antagonists of retinoid X receptor alpha signaling (AID 588546; active means well fitted inhibition curve with a large enough effect in the signal ratio, with a control signal flat, not every such curve was filed as active; the % refers to the signal ratio;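 further: cells stimulated with 9-cis-retinoic acid as agonist; on the % scale 0 is the no-effect control and ±100 the full control effect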); conditions: HEK293T RXRa-UAS-bla, beta-lactamase ratio, antagonist mode
Chain of Retinoic acid receptor RXR-alpha (Homo sapiens) (P19793 whole entry, looked up): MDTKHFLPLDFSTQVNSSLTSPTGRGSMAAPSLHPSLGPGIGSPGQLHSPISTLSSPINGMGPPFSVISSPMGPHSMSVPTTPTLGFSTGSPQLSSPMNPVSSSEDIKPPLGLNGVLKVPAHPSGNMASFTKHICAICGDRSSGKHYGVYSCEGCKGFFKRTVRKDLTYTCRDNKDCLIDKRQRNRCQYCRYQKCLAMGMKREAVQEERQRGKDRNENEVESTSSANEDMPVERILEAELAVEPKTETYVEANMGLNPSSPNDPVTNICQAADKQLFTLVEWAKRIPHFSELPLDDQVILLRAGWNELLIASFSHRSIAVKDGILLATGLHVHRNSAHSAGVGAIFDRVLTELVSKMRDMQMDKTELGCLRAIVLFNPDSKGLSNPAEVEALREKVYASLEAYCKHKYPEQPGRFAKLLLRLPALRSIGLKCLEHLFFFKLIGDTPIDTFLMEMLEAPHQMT
Procedure, shortened: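 Beta-lactamase reporter inhibition, read as CCF4 fluorescence ratio (ex 405, em 460/530 nm) after 2 h at RT. HEK293T UAS-bla cells, 2500/well, were stimulated with 9-cis-RA at 500 or 100 nM final alongside test compound for 18 h at 37 C.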

[18] = qHTS assay for small molecule activators of the nuclear factor-kappa B (NF-kB) signaling pathway (AID 651749; active means well fitted activation curve with a large enough effect in the signal ratio; the % refers to the signal ratio; further: % of control where 0% means no effect); conditions: NF-kB-bla ME-180 cells, beta-lactamase FRET ratio, 16 h; hits give high values
Procedure, shortened: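 Stably transfected ME-180 line; NF-kB response element upstream of beta-lactamase. Treatment: compound or DMSO, 16 hr. Detection: fluorescent FRET substrate.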

[19] = qHTS assay for small molecule agonists of the antioxidant response element (ARE) signaling pathway measured by Nrf2-dependant transcriptional activity (AID 720636; active means well fitted curve in the direction sought with a large enough effect in the repeat runs; an effect the other way counts as inactive or inconclusive;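 further: HepG2 cells with an ARE-driven luciferase reporter; % of control where 0% means no effect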); conditions: ARE-luc HepG2, Nrf2 luciferase reporter, 16 h; series mostly up to 92.4 µM
Procedure, shortened: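 We exposed ARE-luc HepG2 cells, seeded in assay medium with 1% dialyzed FBS and allowed 6 hr to adhere, to test compounds overnight (16 hr, 37 C) before measuring luciferase with ONE-Glo.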

[20] = target: Peroxisome proliferator-activated receptor gamma (Homo sapiens) (UniProt P37231); assay: qHTS assay for small molecule agonists of peroxisome proliferator-activated receptor gamma signaling (AID 588536; active means well fitted curve in the direction sought with a large enough effect in the signal ratio, with a control signal flat, not every such curve was filed as active; the % refers to the signal ratio;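 further: 0% = DMSO basal wells and 100% = rosiglitazone at 2 µM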); conditions: HEK293 PPARg-UAS-bla, beta-lactamase ratio, 16 h, percent of rosiglitazone response, DMSO as zero; series mostly up to 76.7 µM
Chain of Peroxisome proliferator-activated receptor gamma (Homo sapiens) (P37231 whole entry, looked up): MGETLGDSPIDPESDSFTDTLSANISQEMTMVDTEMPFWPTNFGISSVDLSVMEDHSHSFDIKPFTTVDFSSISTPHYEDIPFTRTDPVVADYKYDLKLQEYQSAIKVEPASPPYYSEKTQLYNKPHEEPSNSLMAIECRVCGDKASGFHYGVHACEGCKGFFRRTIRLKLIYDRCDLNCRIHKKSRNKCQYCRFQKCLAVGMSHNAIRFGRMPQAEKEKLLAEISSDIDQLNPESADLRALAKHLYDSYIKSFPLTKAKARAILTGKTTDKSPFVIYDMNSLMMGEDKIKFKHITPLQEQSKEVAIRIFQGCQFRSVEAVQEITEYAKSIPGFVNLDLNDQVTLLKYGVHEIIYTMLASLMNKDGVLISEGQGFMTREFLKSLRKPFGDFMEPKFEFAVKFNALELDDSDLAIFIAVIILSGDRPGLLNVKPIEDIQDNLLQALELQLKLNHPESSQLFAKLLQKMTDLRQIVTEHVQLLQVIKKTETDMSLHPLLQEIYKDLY
Procedure, shortened: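 Ratiometric blue/green fluorescence (405 nm excitation; 460 and 530 nm emission) from CCF4-loaded HEK293 reporter cells serves as signal. Exposure to test compounds lasts 16 h at 37 C in medium containing 1% charcoal/dextran-treated serum.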

CN(C)c1ccccc1
inactive: Potency [1] > 92 µM | Potency [2] | Potency [3] | Potency [4] | outcome [5] | Potency [6] | Potency [7] | Potency [8] | Potency [9] | Potency [10] | Potency [11] | Potency [12] | Potency [13] | Potency [14] | max response [15] 0.461%

Cl/C=C\Cl
inactive: Potency [2] | Potency [3] | Potency [4] | outcome [5] | Potency [6] | Potency [7] | Potency [16] | Potency [8] | Potency [9] | Potency [11] | Potency [12] | Potency [13] | max response [17] -5.23% | activation [18] 0.0953% | Potency [14] | Potency [19] | max response [15] -1.83%

C=CCBr
inactive: Potency [2] | Potency [3] | Potency [4] | outcome [5] | Potency [6] | Potency [7] | Potency [16] | Potency [8] | Potency [10] | Potency [11] | Potency [12] | max response [17] 13.2% | Potency [19] | max response [15] -2.53%

CCCCCCCCCCCOC(=O)c1ccccc1C(=O)OCCCCCCCCCCC
inactive: Potency [1] > 92 µM | Potency [4] | outcome [5] | Potency [6] | Potency [8] | Potency [9] | Potency [10] | Potency [11] | Potency [12] | outcome [20] | max response [17] -3.34% | activation [18] -0.4% | Potency [14] | max response [15] 3%

O=C(O)CBr
inactive: Potency [1] > 92 µM | Potency [3] | Potency [4] | Potency [7] | Potency [16] | Potency [9] | Potency [11] | Potency [13] | outcome [20] | max response [17] -0.759% | activation [18] -0.961% | Potency [14] | Potency [19] | max response [15] 6.1%

CC(C)(C)OOC(=O)c1ccccc1
inactive: Potency [1] > 92 µM | Potency [3] | Potency [6] | Potency [16] | Potency [8] | Potency [9] | Potency [10] | Potency [11] | Potency [12] | outcome [20] | max response [17] 2.22% and 6.61% | activation [18] 0.502% and 3.48% | Potency [14] | Potency [19] | max response [15] 7.08% and -4.29%

Nc1ncc([N+](=O)[O-])s1
inactive: Potency [1] > 92 µM | Potency [2] | Potency [3] | Potency [4] | outcome [5] | Potency [6] | Potency [16] | Potency [8] | Potency [9] | outcome [20] | max response [17] 20% | activation [18] 0.765% | max response [15] -7.17%

Oc1c(Cl)cccc1Cl
inactive: Potency [1] > 92 µM | Potency [2] | Potency [3] | Potency [4] | Potency [6] | Potency [7] | Potency [16] | Potency [8] | Potency [9] | Potency [10] | Potency [11] | Potency [12] | Potency [13] | outcome [20] | max response [17] 27.8% | activation [18] -0.406% | Potency [14] | max response [15] -3.49%

N#CCc1ccccc1
inactive: Potency [1] > 92 µM | Potency [2] | Potency [3] | Potency [4] | outcome [5] | Potency [6] | Potency [7] | Potency [16] | Potency [8] | Potency [9] | Potency [10] | Potency [11] | Potency [12] | Potency [13] | outcome [20] | max response [17] 20.3% | activation [18] 0.487% | Potency [14] | max response [15] -1.92%
